Data published in PubChem BioAssay (NCATS).
Records with an inconclusive call do not appear. Active and inactive are the calls of the source. Calls follow the shape of the dose curve; as a rule, active = well fitted curve in the direction sought with a large enough effect; inconclusive = small, poorly fitted or top-dose-only effect, or another doubt; inactive = no such curve, though single readings can be large; an effect the other way counts as inactive or inconclusive.

Legend:
[1] = qHTS to identify inhibitors of the type 1 interferon - major histocompatibility complex class I in skeletal muscle: primary screen against the NCATS Pharmaceutical Collection (AID 1347407);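 also: luminescence of HiBiT knocked into endogenous HLA-B as interferon-induced MHC class I level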
Summary of the method: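 Luminescence from HiBiT-tagged endogenous HLA-B*08:01 served as the read-out of IFN-beta-induced MHC class I in CRISPR-engineered C25cl48 myoblasts. Cells received 4 ng/ml IFN-beta plus compound (high final 46 uM, […]) for 24 h.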

[2] = biological target: Protein phosphatase 1D (Homo sapiens) (UniProt O15297); experiment: RapidFire Mass Spectrometry qHTS Assay for Modulators of WT P53-Induced Phosphatase 1 (WIP1) (AID 1347424);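 also: amount of dephosphorylated VEPPL-S-QETFS peptide product formed by WIP1; series mostly up to about 63 µM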
Summary of the method: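 WIP1 (10 nM final) was preincubated 1 h at room temperature with compounds in Tris-HCl pH 7.5, 30 mM MgCl2, TCEP, EGTA, BSA; 2 uM VEPPL-pS-QETFS phosphopeptide was added for 5 min, quenched with formic acid, and dephosphorylated product quantified by RapidFire MS.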

[3] = biological target: Protein phosphatase 1D (Homo sapiens) (UniProt O15297); experiment: Rhodamine-PBP qHTS Assay for Modulators of WT P53-Induced Phosphatase 1 (WIP1) (AID 1347425)
Summary of the method: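 The read-out is the change in Rhodamine-PBP fluorescence (f1 - f0, ex 525/em 598 nm) as Pi is released, read each minute for 11 min. Final reaction: 5 nM WIP1, 10 uM phosphopeptide VEPPL-pS-QETFS, 10 uM Rh-PBP, 50 mM Tris-HCl pH 7.5, 30 mM MgCl2. Compound was preincubated with enzyme for 1 hour at room temperature.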

[4] = qHTS to identify inhibitors of the type 1 interferon - major histocompatibility complex class I in skeletal muscle: primary screen against the NCATS Mechanism Interrogation Plate v5.0 (MIPE) Libary (AID 1347411); also: nearly all actives have a fitted effect of over 65% in size
Summary of the method: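 Cells were genome-edited human myoblasts carrying a HiBit tag on endogenous HLA-B. They were treated with IFN-beta (4.0 ng/ml) and titrated compounds (top 46 uM) for 24 hrs before lytic HiBiT detection.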

[5] = Primary qHTS for inhibitors of La Crosse Virus (LACV) - induced cell death in SH-SY5Y cells (AID 1508616);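 also: top concentration of the series differs between compounds; higher means more rescue of cells from virus-induced death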
Summary of the method: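 Readout was luminescence from ATPLite 1step added after a 6-day LACV infection (0.01 MOI) of SH-SY5Y cells that had received pin-transferred compound 24 hr after seeding.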

[6] = qHTS for inhibitors of adenylyl cyclases using a fission yeast platform: a pilot screen against the NCATS LOPAC library (AID 1347410)
Summary of the method: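 Fission yeast qHTS: CHP2027 cells (AC9-GNAS-PDE4D2, fbp1-GFP), 5x10^6 cells/mL working density, EMM + His/Lys/Ura; LOPAC at up to 57 µM final; 18 h dark, 30C; GFP by laser cytometry. DPI positive control, DMSO vehicle.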

[7] = Validation qHTS assay for inhibitors of Activation Induced Cytidine Deaminase (AID): UDG Counterscreen signal (AID 1347427)
Summary of the method: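 Counterscreen read of UDG activity (2 U/mL, 4/3x) in the FRET deamination format with AID (1 uM, 4/3x), DJC20/DJC23 substrates (250 nM, 4x), 4 h at room temperature. NaOH stop, fluorescence at 560 ex/665 em.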

[8] = biological target: Single-stranded DNA cytosine deaminase (Homo sapiens) (UniProt Q9GZX7); experiment: Validation qHTS assay for inhibitors of Activation Induced Cytidine Deaminase (AID): AID signal (AID 1347429)
Summary of the method: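 In this coupled qHTS, AID deaminates a FRET-labelled ssDNA substrate in the presence of UDG over 4 hr at room temperature. Compounds span up to 114 uM final.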

[9] = biological target: Calcium and integrin-binding protein 1 (Homo sapiens) (UniProt Q99828); experiment: Validation qHTS for Identification of Calcium Integrin Binding protein 1 (CIB1) Competitor (AID 1508618)
Text: Assay Provider: Ulhas P. Naik, PhD
Sidney Kimmel Medical College
Thomas Jefferson University, Philadelphia, PA
Primary function of platelets is to maintain hemostasis. At the site of vascular injury, platelets adhere to adhesive proteins such as collagen and von Willebrand factor. Adherent platelets are activated and generate soluble platelet agonists such as thrombin, ADP and thromboxane A2. Following exposure of circulating platelets to these agonists, results in platelet shape change, granule secretion and activation of platelet integrin alphaIIb-beta3. Ligand binding to activated integrin alphaIIb-beta3 triggers outside-in signaling, leading to platelet aggregation, stabilization of platelet plug, and clot retraction. Upon atherosclerotic plaque rupture also causes platelet plug formation, which underlies a number of cardiovascular diseases such as myocardial infraction and stroke. A number of anti-platelet drugs such as aspirin, clopidogrel, prasugrel, vorapaxar, and eptifibatide are currently available to prevent the thrombotic complications. However, these anti-platelet agents have several limitations including inherent variability in individual responses, developing resistance, and serious bleeding side effects. For these reasons they are not suitable for long-term protection. Based on the experiences with current anti-platelet drugs, it appears that the most useful therapeutic approach is to intersect the secondary responses such as integrin outside-in signaling or recruitment of platelets by TxA2 and secreted ADP. Compounds, which can largely preserve the primary hemostatic function of platelets but inhibit secondary response will be most desired therapeutic agents for treatment of cardiovascular disease.
CIB1 is a calcium integrin binding protein, which specifically interact with the alphaIIb subunit of integrin alphaIIb-beta3. Binding of CIB1 to alphaIIb regulates the outside-in signaling in platelets, which is needed for thrombus stabilization and thrombus growth. […] Therefore, we propose that discovery of a small molecule that can prevent the association of CIB1 and alphaIIb-beta3 will be a potential anti-platelet agent that can block the thrombus formation without undue effect on hemostasis.
To develop fluorescence polarization (FP) assay using fluorescently labeled alphaIIb peptide and CIB1 protein. Using FP assay characterize the binding affinity, competitive inhibition, and acceptable Z factor (0.5 to1) in order to perform the HTS to identify small molecule compound that can prevent CIB1 binding to platelet integrin alphaIIbbeta3. This assay is screened against the NCATS LOPAC library to validate the amenability of the assay to qHTS.
[1] […]
7; Detection; Ex 480/ Em 540; ViewLux Fluorescence Read […]

[10] = biological target: Calcium and integrin-binding protein 1 (Homo sapiens) (UniProt Q99828); experiment: Confirmatory qHTS for Identification of Calcium Integrin Binding Protein 1 (CIB1) Competitor (AID 1508617); also: nearly all actives have a fitted effect of over 65% in size
Summary of the method: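 Compounds at up to 114 uM final met 1 uM GST-tagged CIB1 for 15 min at room temperature (HEPES pH 7.4, 5 mM CaCl2). FITC-labelled alphaIIb peptide, 100 nM, added; polarization read after 15 min more.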

Measured: Potency

Sequence of Protein phosphatase 1D (Homo sapiens) (O15297 whole entry, looked up): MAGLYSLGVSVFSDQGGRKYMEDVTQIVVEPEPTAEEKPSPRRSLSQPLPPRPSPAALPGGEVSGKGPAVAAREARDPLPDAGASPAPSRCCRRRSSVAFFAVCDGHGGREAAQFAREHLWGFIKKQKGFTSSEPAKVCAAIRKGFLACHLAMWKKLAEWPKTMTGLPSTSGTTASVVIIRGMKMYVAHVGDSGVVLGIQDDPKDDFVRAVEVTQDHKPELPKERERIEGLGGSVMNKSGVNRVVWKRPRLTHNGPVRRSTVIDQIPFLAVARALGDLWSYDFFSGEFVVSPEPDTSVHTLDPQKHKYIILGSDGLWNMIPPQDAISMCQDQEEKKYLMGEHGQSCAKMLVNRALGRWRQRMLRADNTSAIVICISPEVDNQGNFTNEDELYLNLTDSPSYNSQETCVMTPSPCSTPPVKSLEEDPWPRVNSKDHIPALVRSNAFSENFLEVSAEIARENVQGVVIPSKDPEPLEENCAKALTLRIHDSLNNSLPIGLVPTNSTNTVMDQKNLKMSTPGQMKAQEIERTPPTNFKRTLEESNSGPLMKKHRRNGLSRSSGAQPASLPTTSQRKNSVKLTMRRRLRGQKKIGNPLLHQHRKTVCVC
Sequence of Calcium and integrin-binding protein 1 (Homo sapiens) (Q99828 whole entry, looked up): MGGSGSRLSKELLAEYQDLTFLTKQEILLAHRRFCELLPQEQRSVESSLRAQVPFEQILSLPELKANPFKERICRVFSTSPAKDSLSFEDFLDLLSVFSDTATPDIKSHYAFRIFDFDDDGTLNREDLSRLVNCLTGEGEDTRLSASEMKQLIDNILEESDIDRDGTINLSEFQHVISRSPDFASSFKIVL
Sequence of Single-stranded DNA cytosine deaminase (Homo sapiens) (Q9GZX7 whole entry, looked up): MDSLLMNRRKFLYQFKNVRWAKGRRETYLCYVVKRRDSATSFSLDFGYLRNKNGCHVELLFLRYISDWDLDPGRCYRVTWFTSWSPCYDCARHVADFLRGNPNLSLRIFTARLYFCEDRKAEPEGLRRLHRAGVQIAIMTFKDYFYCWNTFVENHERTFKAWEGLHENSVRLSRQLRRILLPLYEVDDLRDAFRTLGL

O=C1C(=O)c2ccccc2C(O)=C1C1CCC(c2ccc(Cl)cc2)CC1 (stereo unspecified)
inactive: [1] | [2] | [3]

CC(=O)O[C@H]1C[C@@H]2CC[C@@H]3[C@H](CC[C@@]4(C)[C@H]3C[C@H]([N+]3(C)CCCCC3)[C@@H]4OC(C)=O)[C@@]2(C)C[C@@H]1N1CCCCC1
inactive: [1] | [4] | [2] | [3] | [5]

CCCCCCCCCCC[C@@H](C[C@@H]1OC(=O)[C@H]1CCCCCC)OC(=O)[C@H](CC(C)C)NC=O
inactive: [1] | [2] | [3]

CCO[C@@H]1O[C@H](C(COCc2ccccc2)OCc2ccccc2)[C@H](OCc2ccccc2)[C@H]1O (stereo partly specified)
inactive: [1] | [2] | [3] | [5]

Oc1ccccc1C=NCc1ccccc1
inactive: [1] | [2] | [3] | [5]

Cc1ccc(O)c([C@H](CCN(C(C)C)C(C)C)c2ccccc2)c1
inactive: [1] | [2] | [3]

CO[C@]12C[C@@H](COC(=O)c3cncc(Br)c3)CN(C)[C@@H]1Cc1cn(C)c3cccc2c13
inactive: [1] | [2] | [3] | [5]

OC[C@H]1O[C@@H]2O[C@H]3[C@H](O)[C@@H](O)[C@@H](O[C@H]4[C@H](O)[C@@H](O)[C@@H](O[C@H]5[C@H](O)[C@@H](O)[C@@H](O[C@H]6[C@H](O)[C@@H](O)[C@@H](O[C@H]7[C@H](O)[C@@H](O)[C@@H](O[C@H]8[C@H](O)[C@@H](O)[C@@H](O[C@H]1[C@H](O)[C@H]2O)O[C@@H]8CO)O[C@@H]7CO)O[C@@H]6CO)O[C@@H]5CO)O[C@@H]4CO)O[C@@H]3CO
inactive: [1] | [2] | [3] | [5]

CC(C)(C)NC[C@H](O)COc1nsnc1N1CCOCC1
not listed: [4] | [10]
inactive: all other assays above

COc1cc([C@H]2Oc3cc([C@H]4Oc5cc(O)cc(O)c5C(=O)[C@@H]4O)ccc3O[C@@H]2CO)ccc1O
inactive: [1] | [4] | [2] | [3] | [5] | [10]

CCOC(=O)[C@H](CCc1ccccc1)N[C@@H](C)C(=O)N1[C@H](C(=O)O)C[C@@H]2CCC[C@@H]21
inactive: [1] | [4] | [2] | [3] | [5]

CN(C)CCOC(c1ccc(Cl)cc1)c1ccccn1 (stereo unspecified)
inactive: [1] | [2] | [3] | [5]

Nc1nc(Cl)nc2c1ncn2[C@@H]1O[C@H](CO)[C@@H](O)[C@@H]1F
inactive: [1] | [4] | [2] | [3] | [5]

Cc1cc(NS(=O)(=O)c2ccc(N)cc2)nc(C)n1
inactive: [1] | [2] | [3] | [5]

Cc1ccc(S(=O)(=O)NC(=O)NC2CCCC2)cc1
inactive: [1] | [2] | [3] | [5]

O=C1[C@H](CC[C@H](O)c2ccc(F)cc2)[C@@H](c2ccc(O)cc2)N1c1ccc(F)cc1
inactive: [1] | [4] | [2] | [3] | [5]
